We go through nine molecules from PubChem BioAssay (NCATS).

Calls of active or inactive are those of the source. Calls follow the shape of the full dose curve.

One test is described as follows: qHTS drug screen for cell cycle checkpoint inhibitors in PARPi-resistant BRCA-mutant ovarian cancer cell lines. (AID 1963452). As to conditions: PEO1/OlaR viability, CellTiter-Glo luminescence, 96 h; stronger effect = lower value. The method, boiled down: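 PEO1, PEO4 and PEO1/OlaR ovarian cancer cells, 600 per well, exposed 96 h at 37C to a dilution series. Viability read by CellTiter-Glo luminescence, normalized to DMSO and empty wells; activity summarized as Z-AUC.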
On the technique in general: Quantitative high-throughput screening tests each substance at several concentrations.
As for `C=C1C(=O)O[C@H]2C[C@H](C)C(/C=C/C(C)=O)=CC[C@H]12`, the Z-AUC is 0.205 (inactive).

Turning to `OC1CCC(Oc2cccc3cnc(Nc4ccc5nc[nH]c5c4)nc23)CC1` (configuration not stated), the Z-AUC is -1.25 (inactive).

On to `CC1=C2[N-][C@H]([C@H](CC(N)=O)[C@@]2(C)CCC(=O)NC[C@@H](C)OP(=O)([O-])O[C@H]2[C@@H](O)[C@@H](n3cnc4cc(C)c(C)cc43)O[C@@H]2CO)[C@]2(C)N=C(C(C)=C3N=C(C=C4N=C1[C@@H](CCC(N)=O)C4(C)C)[C@@H](CCC(N)=O)[C@]3(C)CC(N)=O)[C@@H](CCC(N)=O)[C@]2(C)CC(N)=O.O.[Co+2]`, for which the Z-AUC was -0.864 (inactive).

With `CC(C)c1c(-c2ccccc2)nc2c(C#N)c[nH]n2c1=O`, the Z-AUC was 1.36 (inactive).

As to `C=C1C(=O)O[C@@H]2[C@H]3C(C)=CC[C@@]34O[C@@]4(C)CC[C@@H]12`, the Z-AUC was 0.243 (inactive).

As to `CN(C)C/C=C/C(=O)Nc1ccc(C(=O)N2CCC[C@@H](Nc3ncc(Cl)c(-c4c[nH]c5ccccc45)n3)C2)cc1`, the Z-AUC is -1.88 (inactive).

For the molecule `Fc1cccc(-n2cnc3c(NCc4nc5c(F)c(F)ccc5[nH]4)nc(N4CCOCC4)nc32)c1`, the Z-AUC was -1.76 (inactive).

As for `O=C(/C=C\n1cnc(-c2cc(C(F)(F)F)cc(C(F)(F)F)c2)n1)NNc1cnccn1`, the Z-AUC was -0.586 (inactive).

Still in this test, the particulars now being: PEO1/OlaR viability, CellTiter-Glo luminescence, 96 h; measured here: PEO1 parental Z-AUC; stronger effect = lower value.
Regarding `C=C1C(=O)O[C@H]2C[C@H](C)C(/C=C/C(C)=O)=CC[C@H]12`, the Z-AUC was -0.357.

`OC1CCC(Oc2cccc3cnc(Nc4ccc5nc[nH]c5c4)nc23)CC1` (configuration not stated): the Z-AUC was -1.54.

In the case of `CC1=C2[N-][C@H]([C@H](CC(N)=O)[C@@]2(C)CCC(=O)NC[C@@H](C)OP(=O)([O-])O[C@H]2[C@@H](O)[C@@H](n3cnc4cc(C)c(C)cc43)O[C@@H]2CO)[C@]2(C)N=C(C(C)=C3N=C(C=C4N=C1[C@@H](CCC(N)=O)C4(C)C)[C@@H](CCC(N)=O)[C@]3(C)CC(N)=O)[C@@H](CCC(N)=O)[C@]2(C)CC(N)=O.O.[Co+2]`, the Z-AUC worked out at 0.932.

Turning to `CC(C)c1c(-c2ccccc2)nc2c(C#N)c[nH]n2c1=O`, the Z-AUC amounted to 0.594.

For the molecule `C=C1C(=O)O[C@@H]2[C@H]3C(C)=CC[C@@]34O[C@@]4(C)CC[C@@H]12`, the Z-AUC was determined as 0.182.

Turning to `CN(C)C/C=C/C(=O)Nc1ccc(C(=O)N2CCC[C@@H](Nc3ncc(Cl)c(-c4c[nH]c5ccccc45)n3)C2)cc1`, the Z-AUC is -2.59.

In the case of `Fc1cccc(-n2cnc3c(NCc4nc5c(F)c(F)ccc5[nH]4)nc(N4CCOCC4)nc32)c1`, the Z-AUC was -2.45.

For the molecule `O=C(/C=C\n1cnc(-c2cc(C(F)(F)F)cc(C(F)(F)F)c2)n1)NNc1cnccn1`, the Z-AUC is -2.16.

In the case of `CS[C@H]1SC[C@@H]2C(=O)N(C)[C@H](C(C)C)C(=O)OC[C@H](NC(=O)c3cnc4ccccc4n3)C(=O)N[C@H](C)C(=O)N(C)[C@H]1C(=O)N(C)[C@H](C(C)C)C(=O)OC[C@H](NC(=O)c1cnc3ccccc3n1)C(=O)N[C@H](C)C(=O)N2C`, the Z-AUC was -3.58.
